Reference: PubChem BioAssay (EPA / NIEHS)
Active and inactive are the calls of the source. Rule for the calls: active = hit-call score of the fitted dose curve at least 0.9, where 1 is the maximum; inactive = score below 0.9.

Tests used:
Conditions in all cases: mRNA level, 48 h; actives raise or lower the signal
[1] = read-out: Cytochrome P450 (CYP2B6), CYP2B6 (gene 1555); experiment: LTEA_HepaRG_CYP2B6: Life Technologies and Expression Analysis (LTEA) Assay for Cytochrome P450 (CYP2B6) using HepaRG (AID 2283481)
Summary of the method: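 Differentiated human HepaRG cells in serum-free induction medium, dosed in duplicate for 48 h over 8 half-log concentrations topping at 100 uM (0.5% DMSO). CYP2B6 mRNA measured by TaqMan qRT-PCR, normalized to ACTB, GAPDH, POLR2A; bidirectional fit versus DMSO.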

[2] = read-out: Cytochrome P450 2C19 (Homo sapiens) (UniProt P33261); experiment: LTEA_HepaRG_CYP2C19: Life Technologies and Expression Analysis (LTEA) Assay for CYP2C19 using HepaRG (AID 2283482)
Summary of the method: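 Differentiated HepaRG cells in serum-free induction medium exposed 48 h in duplicate, 8 concentrations from 100 uM by half-log steps in 0.5% DMSO. CYP2C19 mRNA measured by TaqMan qRT-PCR, normalized to ACTB, GAPDH, POLR2A. Bidirectional fit versus DMSO.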

CYP2C8 (gene 1558) = experiment: LTEA_HepaRG_CYP2C8: Life Technologies and Expression Analysis (LTEA) Assay for CYP2C8 using HepaRG (AID 2283483)
Summary of the method: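 Differentiated HepaRG cells in serum-free induction medium exposed 48 h in duplicate to 8 half-log concentrations from 100 uM in 0.5% DMSO. CYP2C8 mRNA by qRT-PCR normalized to ACTB, GAPDH, POLR2A; bidirectional fit versus DMSO.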

CYP2C9 (gene 1559) = experiment: LTEA_HepaRG_CYP2C9: Life Technologies and Expression Analysis (LTEA) Assay for CYP2C9 using HepaRG (AID 2283484)
Summary of the method: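 Differentiated human HepaRG cells in serum-free induction medium were exposed 48 h to chemicals in 8-point half-log series from 100 uM (0.5% DMSO), in duplicate. CYP2C9 mRNA was measured by qRT-PCR, normalized to ACTB/GAPDH/POLR2A, with bidirectional fitting versus DMSO.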

CYP2E1 (gene 1571) = experiment: LTEA_HepaRG_CYP2E1: Life Technologies and Expression Analysis (LTEA) Assay for CYP2E1 using HepaRG (AID 2283485)
Summary of the method: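 HepaRG cells in serum-free induction medium exposed 48 h to test chemicals, 8 half-log concentrations up to 100 uM in 0.5% DMSO, duplicate. CYP2E1 mRNA by qRT-PCR, normalized to ACTB, GAPDH, POLR2A; bidirectional fit versus DMSO.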

CYP4A11 (gene 1579) = experiment: LTEA_HepaRG_CYP4A11: Life Technologies and Expression Analysis (LTEA) Assay for CYP4A11 using HepaRG (AID 2283486)
Summary of the method: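 Differentiated HepaRG cells, 48 h after plating, exposed in duplicate for 48 h to 8 half-log concentrations up to 100 uM in 0.5% DMSO in serum-free induction medium. CYP4A11 mRNA measured by TaqMan qRT-PCR, normalized to ACTB, GAPDH and POLR2A.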

[3] = read-out: Cytochrome P450 3A4 (Homo sapiens) (UniProt P08684); experiment: LTEA_HepaRG_CYP3A4: Life Technologies and Expression Analysis (LTEA) Assay for CYP3A4 using HepaRG (AID 2283487)
Summary of the method: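 In a human hepatic line (HepaRG), duplicate wells were treated 48 h with up to 100 uM chemical in half-log dilutions. Endpoint: CYP3A4 mRNA induction or loss relative to 0.5% DMSO vehicle, by qRT-PCR.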

[4] = read-out: DNA damage-inducible transcript 3 (DDIT3), DDIT3 (gene 1649); experiment: LTEA_HepaRG_DDIT3: Life Technologies and Expression Analysis (LTEA) Assay for DNA damage-inducible transcript 3 (DDIT3) using HepaRG (AID 2283488)
Summary of the method: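 Differentiated human HepaRG cells in serum-free induction medium were exposed in duplicate for 48 h to 8 concentrations (top 100 uM, half-log steps, 0.5% DMSO). DDIT3 mRNA measured by TaqMan qRT-PCR, normalized to ACTB/GAPDH/POLR2A; bidirectional fit versus DMSO.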

[5] = read-out: Pro-epidermal growth factor (Homo sapiens) (UniProt P01133); experiment: LTEA_HepaRG_EGF: Life Technologies and Expression Analysis (LTEA) Assay for Epidermal growth factor (EGF) using HepaRG (AID 2283489)
Summary of the method: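 HepaRG cells (~100,000/well, 48 h pre-culture) exposed in duplicate for 48 h in serum-free induction medium to 8 half-log concentrations up to 100 uM in 0.5% DMSO. EGF mRNA by qRT-PCR, normalized to ACTB/GAPDH/POLR2A; bidirectional fit versus DMSO.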

[6] = read-out: Early growth response protein 1 (EGR1) transcription factor, EGR1 (gene 1958); experiment: LTEA_HepaRG_EGR1: Life Technologies and Expression Analysis (LTEA) Assay for Early growth response protein 1 (EGR1) transcription factor using HepaRG (AID 2283490)
Summary of the method: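 Differentiated HepaRG cells in serum-free induction medium exposed 48 hours, duplicate, to 8 half-log concentrations up to 100 uM in 0.5% DMSO. EGR1 mRNA measured by TaqMan qRT-PCR, normalized to ACTB, GAPDH, POLR2A; bidirectional fit versus DMSO.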

[7] = read-out: Ezrin (EZR), EZR (gene 7430); experiment: LTEA_HepaRG_EZR: Life Technologies and Expression Analysis (LTEA) Assay for Ezrin (EZR) using HepaRG (AID 2283491)
Summary of the method: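 Gain or loss of EZR mRNA is scored relative to 0.5% DMSO in human HepaRG cultures treated 48 h with test chemicals in duplicate, eight half-log concentrations from 100 uM.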

[8] = read-out: Cytochrome P450 3A7 (Homo sapiens) (UniProt P24462); experiment: LTEA_HepaRG_CYP3A7: Life Technologies and Expression Analysis (LTEA) Assay for CYP3A7 using HepaRG (AID 2283492)
Summary of the method: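 Differentiated HepaRG cells in serum-free induction medium exposed 48 h in duplicate to 8-point half-log series from 100 uM top in 0.5% DMSO. CYP3A7 mRNA by qRT-PCR, normalized to ACTB/GAPDH/POLR2A, bidirectional fit versus DMSO.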

CYP3A5 (gene 1577) = experiment: LTEA_HepaRG_CYP3A5: Life Technologies and Expression Analysis (LTEA) Assay for CYP3A5 using HepaRG (AID 2283493)
Summary of the method: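 Differentiated HepaRG cells in serum-free induction medium were dosed 48 h with test chemicals (8-point half-log series, top 100 uM, 0.5% DMSO, duplicate). CYP3A5 mRNA measured by qRT-PCR, normalized to ACTB, GAPDH, POLR2A; bidirectional fit versus DMSO.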

[9] = read-out: Fatty Acid-Binding Protein 1 (FABP1), FABP1 (gene 2168); experiment: LTEA_HepaRG_FABP1: Life Technologies and Expression Analysis (LTEA) Assay for Fatty Acid-Binding Protein 1 (FABP1) using HepaRG (AID 2283494)
Summary of the method: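 Differentiated human HepaRG cells exposed 48 h in serum-free induction medium to eight half-log concentrations up to 100 uM (0.5% DMSO), duplicate. FABP1 mRNA by qRT-PCR, normalised to ACTB, GAPDH, POLR2A; bidirectional fitting against DMSO.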

[10] = read-out: Cytochrome P450 4A22 (Homo sapiens) (UniProt Q5TCH4); experiment: LTEA_HepaRG_CYP4A22: Life Technologies and Expression Analysis (LTEA) Assay for Cytochrome P450 4A22 (CYP4A22) using HepaRG (AID 2283495)
Summary of the method: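 Differentiated HepaRG cells in serum-free induction medium exposed 48 h in duplicate to eight half-log concentrations up to 100 uM in 0.5% DMSO. CYP4A22 mRNA quantified by TaqMan qRT-PCR, normalized to ACTB, GAPDH and POLR2A; bidirectional fit versus DMSO.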

[11] = read-out: Cytochrome P450 7A1 (Homo sapiens) (UniProt P22680); experiment: LTEA_HepaRG_CYP7A1: Life Technologies and Expression Analysis (LTEA) Assay for Cytochrome P450 7A1 (CYP7A1) using HepaRG (AID 2283496)
Summary of the method: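 Gene expression endpoint in human HepaRG liver cells treated for 48 h with test chemicals (up to 100 uM, 0.5% DMSO). Values come from bidirectional concentration-response fitting versus DMSO.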

[12] = read-out: Glutathione S-Transferase (GSTA2), GSTA2 (gene 2939); experiment: LTEA_HepaRG_GSTA2: Life Technologies and Expression Analysis (LTEA) Assay for Glutathione S-Transferase (GSTA2) using HepaRG (AID 2283497)
Summary of the method: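 Differentiated human HepaRG cells were exposed in duplicate for 48 h in serum-free induction medium, 8 points from 100 uM top in half-log steps, 0.5% DMSO. GSTA2 mRNA was measured by TaqMan qRT-PCR, normalized to ACTB, GAPDH and POLR2A; bidirectional fit versus DMSO.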

[13] = read-out: Glutamate-cysteine ligase catalytic (GCLC), GCLC (gene 2729); experiment: LTEA_HepaRG_GCLC: Life Technologies and Expression Analysis (LTEA) Assay for Glutamate-cysteine ligase catalytic (GCLC) using HepaRG (AID 2283498)
Summary of the method: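 Differentiated HepaRG cells exposed 48 h in serum-free induction medium, eight-point half-log series topping at 100 uM in 0.5% DMSO, duplicates. GCLC mRNA by qRT-PCR normalized to ACTB, GAPDH and POLR2A, fitted bidirectionally versus DMSO.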

[14] = read-out: growth arrest and DNA damage 45 (GADD45G), GADD45G (gene 10912); experiment: LTEA_HepaRG_GADD45G: Life Technologies and Expression Analysis (LTEA) Assay for growth arrest and DNA damage 45 (GADD45G) using HepaRG (AID 2283499)
Summary of the method: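 Differentiated human HepaRG cells, 48 h post-plating, exposed 48 h in serum-free induction medium to 8 half-log concentrations (top 100 uM, 0.5% DMSO) in duplicate. GADD45G mRNA measured by Fluidigm TaqMan qRT-PCR, normalized to ACTB, GAPDH, POLR2A; bidirectional fit versus DMSO.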

[15] = read-out: Glutamate-cysteine ligase regulatory (GCLM), GCLM (gene 2730); experiment: LTEA_HepaRG_GCLM: Life Technologies and Expression Analysis (LTEA) Assay for Glutamate-cysteine ligase regulatory (GCLM) using HepaRG (AID 2283500)
Summary of the method: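 Differentiated human HepaRG cells exposed 48 h in serum-free induction medium to 8-point half-log concentrations (top 100 uM, 0.5% DMSO), in duplicate. GCLM mRNA quantified by qRT-PCR, normalized to ACTB, GAPDH, POLR2A; bidirectional fitting versus DMSO.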

Measured: AC50

Chain of Cytochrome P450 3A7 (Homo sapiens) (P24462 whole entry, looked up): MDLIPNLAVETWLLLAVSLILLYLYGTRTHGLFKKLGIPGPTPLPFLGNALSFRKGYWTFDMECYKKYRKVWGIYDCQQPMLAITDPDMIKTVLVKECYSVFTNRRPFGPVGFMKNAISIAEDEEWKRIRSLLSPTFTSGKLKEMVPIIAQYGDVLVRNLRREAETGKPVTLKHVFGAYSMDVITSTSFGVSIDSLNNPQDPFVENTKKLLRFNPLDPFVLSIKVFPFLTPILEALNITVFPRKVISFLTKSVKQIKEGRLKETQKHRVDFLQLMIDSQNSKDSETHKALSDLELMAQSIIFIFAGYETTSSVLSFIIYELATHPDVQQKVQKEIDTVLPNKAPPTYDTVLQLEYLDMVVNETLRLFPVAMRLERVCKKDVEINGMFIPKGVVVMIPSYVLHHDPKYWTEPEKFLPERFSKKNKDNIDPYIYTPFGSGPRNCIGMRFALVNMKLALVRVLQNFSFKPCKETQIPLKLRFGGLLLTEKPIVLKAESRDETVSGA
Chain of Cytochrome P450 2C19 (Homo sapiens) (P33261 whole entry, looked up): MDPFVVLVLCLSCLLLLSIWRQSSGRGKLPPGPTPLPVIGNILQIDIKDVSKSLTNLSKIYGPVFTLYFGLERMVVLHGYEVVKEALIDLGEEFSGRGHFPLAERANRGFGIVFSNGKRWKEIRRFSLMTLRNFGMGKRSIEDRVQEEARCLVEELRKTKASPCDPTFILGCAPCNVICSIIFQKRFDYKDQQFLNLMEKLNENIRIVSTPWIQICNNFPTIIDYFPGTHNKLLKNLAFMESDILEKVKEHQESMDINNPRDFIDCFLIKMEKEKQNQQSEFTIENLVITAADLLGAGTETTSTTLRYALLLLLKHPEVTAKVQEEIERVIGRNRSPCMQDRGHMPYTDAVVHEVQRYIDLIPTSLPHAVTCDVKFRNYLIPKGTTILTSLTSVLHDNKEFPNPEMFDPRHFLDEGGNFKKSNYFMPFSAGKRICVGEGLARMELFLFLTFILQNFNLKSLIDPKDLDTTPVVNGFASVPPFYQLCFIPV
Chain of Cytochrome P450 3A4 (Homo sapiens) (P08684 whole entry, looked up): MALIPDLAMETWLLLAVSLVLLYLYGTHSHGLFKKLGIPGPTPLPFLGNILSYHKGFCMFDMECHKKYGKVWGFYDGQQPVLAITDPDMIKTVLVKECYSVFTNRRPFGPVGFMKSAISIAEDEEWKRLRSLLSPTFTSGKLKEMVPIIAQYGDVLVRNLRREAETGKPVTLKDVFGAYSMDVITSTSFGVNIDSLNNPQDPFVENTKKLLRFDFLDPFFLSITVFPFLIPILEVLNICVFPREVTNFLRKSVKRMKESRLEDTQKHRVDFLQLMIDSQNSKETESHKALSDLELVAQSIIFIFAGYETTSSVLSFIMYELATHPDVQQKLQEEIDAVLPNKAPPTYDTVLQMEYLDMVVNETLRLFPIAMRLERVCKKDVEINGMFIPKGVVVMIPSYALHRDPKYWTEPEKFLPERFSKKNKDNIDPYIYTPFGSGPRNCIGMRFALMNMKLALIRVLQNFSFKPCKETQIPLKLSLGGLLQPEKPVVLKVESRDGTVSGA

CCOc1cc(Oc2ccc(C(F)(F)F)cc2Cl)ccc1[N+](=O)[O-]
active: [1] 34.4 µM | [2] 69.3 µM | CYP2C8 (gene 1558) 74.2 µM | CYP2C9 (gene 1559) 35.7 µM | CYP2E1 (gene 1571) 24.8 µM | CYP4A11 (gene 1579) 41.6 µM | [3] 12.2 µM | [4] 78 µM | [5] 10.5 µM | [8] 75.8 µM | [9] 30.4 µM | [10] 39.1 µM | [11] 34.8 µM | [12] 39.9 µM | [15] 50 µM
inactive: [6] | [7] | CYP3A5 (gene 1577) | [13] | [14]

COC(=O)C=C(C)OP(=O)(OC)OC
active: [6] 50 µM | [11] 14.7 µM
inactive: all other assays above

N#Cc1nn(-c2c(Cl)cc(C(F)(F)F)cc2Cl)c(N)c1S(=O)C(F)(F)F (stereo not drawn)
active: [1] 28.9 µM | [2] 29.9 µM | CYP2C8 (gene 1558) 33 µM | CYP2C9 (gene 1559) 34.9 µM | CYP2E1 (gene 1571) 12.9 µM | CYP4A11 (gene 1579) 24.6 µM | [3] 32.6 µM | [4] 30.2 µM | [6] 13.2 µM | [7] 29.3 µM | [9] 24.1 µM | [10] 26.2 µM | [11] 35 µM | [12] 32 µM | [14] 31.5 µM | [15] 29.1 µM
inactive: CYP3A5 (gene 1577) | [13]

O=C(Nc1ccccc1)Nc1ccnc(Cl)c1
inactive: CYP2C8 (gene 1558) | [4] | [5] | [8] | [14]
active: [1] 88.4 µM | [2] 79 µM | CYP2C9 (gene 1559) 75.6 µM | CYP2E1 (gene 1571) 25.4 µM | CYP4A11 (gene 1579) 36.6 µM | [3] 70.8 µM | [6] 84.6 µM | [7] 79.5 µM | CYP3A5 (gene 1577) 49.1 µM | [9] 71.3 µM | [10] 28.4 µM | [11] 81.3 µM | [12] 24.9 µM | [13] 83 µM | [15] 84.8 µM

Cc1ccc(-c2c(Cl)nc(C#N)n2S(=O)(=O)N(C)C)cc1
active: [1] 5 µM | [2] 5.98 µM | CYP2C8 (gene 1558) 9.33 µM | CYP2C9 (gene 1559) 7.78 µM | CYP2E1 (gene 1571) 5.17 µM | CYP4A11 (gene 1579) 10.4 µM | [3] 24.8 µM | [4] 21.7 µM | [8] 83.5 µM | [9] 4.76 µM | [10] 73.9 µM | [11] 10 µM | [12] 9.43 µM | [13] 7.01 µM | [14] 11.7 µM
inactive: [5] | [6] | [7] | CYP3A5 (gene 1577) | [15]
